# Laboratory results as given in the supplement of paper PMC11732987, “Enantioselective OTUD7B fragment discovery through chemoproteomics screening and high-throughput optimisation” (Communications Chemistry, 2025).
# A number with no mark means an inactive call.
# What was measured:
# Assay in all cases: log2 ratio of Biotin-Ahx-Ub-VS probe labelling (fragment/DMSO); higher = less target engagement (more negative = stronger competition), active = hit call of the paper (q ≤ 0.05, log2 ratio ≤ -1)
# Details in all cases: compound concentration: 200 uM; treatment time: 3 h
# USP19 = molecular target: T1, USP19 (UniProt O94966)
# T1 sequence (whole entry): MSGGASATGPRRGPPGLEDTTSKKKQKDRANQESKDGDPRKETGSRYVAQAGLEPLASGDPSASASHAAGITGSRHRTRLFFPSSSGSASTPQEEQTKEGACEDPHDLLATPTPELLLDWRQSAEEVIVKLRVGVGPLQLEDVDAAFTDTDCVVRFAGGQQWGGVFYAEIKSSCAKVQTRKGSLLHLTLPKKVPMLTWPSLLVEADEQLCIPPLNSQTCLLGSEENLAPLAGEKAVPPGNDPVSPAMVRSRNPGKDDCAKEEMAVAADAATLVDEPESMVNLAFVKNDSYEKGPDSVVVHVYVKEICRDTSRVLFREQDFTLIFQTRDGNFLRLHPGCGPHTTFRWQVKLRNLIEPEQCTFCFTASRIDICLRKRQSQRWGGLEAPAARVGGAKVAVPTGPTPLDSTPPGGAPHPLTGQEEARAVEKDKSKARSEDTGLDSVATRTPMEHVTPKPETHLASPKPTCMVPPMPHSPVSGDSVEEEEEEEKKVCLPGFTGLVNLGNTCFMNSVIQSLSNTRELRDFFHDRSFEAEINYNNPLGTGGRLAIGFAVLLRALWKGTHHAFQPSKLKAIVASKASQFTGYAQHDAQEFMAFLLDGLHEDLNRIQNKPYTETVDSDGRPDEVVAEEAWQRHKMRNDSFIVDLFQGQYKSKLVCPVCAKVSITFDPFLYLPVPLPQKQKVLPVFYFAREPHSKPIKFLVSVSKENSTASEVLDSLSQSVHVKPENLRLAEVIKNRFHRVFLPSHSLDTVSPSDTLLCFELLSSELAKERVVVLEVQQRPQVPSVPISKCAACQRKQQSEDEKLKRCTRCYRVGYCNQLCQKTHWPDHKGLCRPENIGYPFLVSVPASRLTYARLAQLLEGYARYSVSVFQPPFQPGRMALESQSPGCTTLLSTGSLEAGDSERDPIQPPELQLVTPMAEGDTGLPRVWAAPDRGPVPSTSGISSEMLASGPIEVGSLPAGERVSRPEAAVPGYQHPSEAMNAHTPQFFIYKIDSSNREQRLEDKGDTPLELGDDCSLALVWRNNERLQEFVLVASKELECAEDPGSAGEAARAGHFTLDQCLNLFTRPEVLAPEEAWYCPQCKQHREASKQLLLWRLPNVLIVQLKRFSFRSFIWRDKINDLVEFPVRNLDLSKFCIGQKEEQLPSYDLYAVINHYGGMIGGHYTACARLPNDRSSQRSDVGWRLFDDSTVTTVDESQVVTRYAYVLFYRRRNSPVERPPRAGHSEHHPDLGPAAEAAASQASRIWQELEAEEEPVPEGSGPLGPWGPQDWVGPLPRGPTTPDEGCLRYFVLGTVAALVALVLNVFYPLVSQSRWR
# Summary of the method: (§1)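 Fragment (200 µM) or vehicle was incubated for 3 h with triplicate HEK293T lysate samples of 495 µg, which were then treated with Biotin-Ahx-Ub-VS at 0.5 µM final for 1 h. Labelled DUBs were enriched on NeutrAvidin, digested with LysC and trypsin, and analysed by diaPASEF LC-MS/MS. Values are average log2 fragment/vehicle ratios from an unpaired t-test on global-median-normalised Spectronaut label-free quantities, using proteins with ≥2 unique peptides.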
# USP24 = USP24 (UniProt Q9UPU5)
# Summary of the method: as §1
# USP25 = molecular target: T2, USP25 (UniProt Q9UHP3)
# T2 sequence (whole entry): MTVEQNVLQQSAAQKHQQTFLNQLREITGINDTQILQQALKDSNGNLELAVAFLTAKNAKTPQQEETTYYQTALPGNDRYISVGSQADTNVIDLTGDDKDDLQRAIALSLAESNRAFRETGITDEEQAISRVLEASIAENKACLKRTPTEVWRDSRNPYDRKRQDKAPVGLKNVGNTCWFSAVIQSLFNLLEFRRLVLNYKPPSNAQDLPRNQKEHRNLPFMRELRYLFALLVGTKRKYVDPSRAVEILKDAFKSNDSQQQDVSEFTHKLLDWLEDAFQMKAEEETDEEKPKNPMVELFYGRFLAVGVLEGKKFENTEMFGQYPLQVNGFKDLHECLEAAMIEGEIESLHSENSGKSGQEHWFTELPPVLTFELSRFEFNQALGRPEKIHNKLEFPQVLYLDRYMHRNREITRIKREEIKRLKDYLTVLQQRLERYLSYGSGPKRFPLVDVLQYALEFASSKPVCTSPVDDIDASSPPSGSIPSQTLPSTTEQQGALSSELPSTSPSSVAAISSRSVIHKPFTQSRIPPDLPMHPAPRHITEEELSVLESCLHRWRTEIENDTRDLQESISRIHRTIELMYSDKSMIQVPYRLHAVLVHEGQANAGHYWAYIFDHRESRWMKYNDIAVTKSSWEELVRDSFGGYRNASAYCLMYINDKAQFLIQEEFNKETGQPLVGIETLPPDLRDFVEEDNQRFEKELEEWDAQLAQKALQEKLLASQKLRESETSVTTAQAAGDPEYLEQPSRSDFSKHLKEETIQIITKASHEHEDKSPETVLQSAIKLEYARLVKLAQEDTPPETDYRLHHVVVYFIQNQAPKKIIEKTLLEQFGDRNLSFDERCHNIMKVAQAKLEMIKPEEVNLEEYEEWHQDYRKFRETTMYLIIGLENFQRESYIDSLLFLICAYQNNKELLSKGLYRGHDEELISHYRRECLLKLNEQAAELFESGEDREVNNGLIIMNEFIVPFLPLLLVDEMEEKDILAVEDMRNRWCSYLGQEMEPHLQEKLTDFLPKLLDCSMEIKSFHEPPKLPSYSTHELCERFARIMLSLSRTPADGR
# Summary of the method: as §1
# USP28 = molecular target: T3, USP28 (UniProt Q96RU2)
# T3 sequence (whole entry): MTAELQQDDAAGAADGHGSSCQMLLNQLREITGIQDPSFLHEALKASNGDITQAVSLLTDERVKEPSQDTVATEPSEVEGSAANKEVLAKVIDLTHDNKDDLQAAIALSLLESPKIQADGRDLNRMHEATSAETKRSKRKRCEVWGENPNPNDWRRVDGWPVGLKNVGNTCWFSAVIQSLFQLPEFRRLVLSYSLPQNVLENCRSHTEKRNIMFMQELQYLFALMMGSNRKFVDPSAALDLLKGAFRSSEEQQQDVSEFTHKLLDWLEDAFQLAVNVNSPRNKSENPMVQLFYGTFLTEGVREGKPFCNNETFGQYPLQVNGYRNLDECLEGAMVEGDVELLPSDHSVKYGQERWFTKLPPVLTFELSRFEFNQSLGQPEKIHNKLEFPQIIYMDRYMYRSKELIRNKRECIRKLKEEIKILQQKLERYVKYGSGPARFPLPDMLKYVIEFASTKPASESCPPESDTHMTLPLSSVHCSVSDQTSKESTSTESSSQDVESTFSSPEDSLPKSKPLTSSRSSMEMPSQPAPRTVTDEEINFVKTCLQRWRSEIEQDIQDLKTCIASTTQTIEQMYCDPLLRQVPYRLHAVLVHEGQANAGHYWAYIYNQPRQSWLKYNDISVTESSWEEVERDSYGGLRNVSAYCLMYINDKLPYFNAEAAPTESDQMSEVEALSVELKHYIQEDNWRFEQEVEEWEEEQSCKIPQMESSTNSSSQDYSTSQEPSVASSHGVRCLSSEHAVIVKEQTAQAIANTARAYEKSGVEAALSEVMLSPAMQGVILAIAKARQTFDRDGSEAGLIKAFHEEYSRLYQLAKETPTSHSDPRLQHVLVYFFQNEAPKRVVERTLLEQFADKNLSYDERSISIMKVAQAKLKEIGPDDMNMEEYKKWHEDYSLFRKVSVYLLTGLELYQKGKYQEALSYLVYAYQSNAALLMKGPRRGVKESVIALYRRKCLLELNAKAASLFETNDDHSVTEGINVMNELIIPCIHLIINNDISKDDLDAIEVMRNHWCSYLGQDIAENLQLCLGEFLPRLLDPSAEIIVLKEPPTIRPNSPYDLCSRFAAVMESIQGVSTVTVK
# Summary of the method: as §1
# Sequence of USP24 (Q9UPU5 whole entry): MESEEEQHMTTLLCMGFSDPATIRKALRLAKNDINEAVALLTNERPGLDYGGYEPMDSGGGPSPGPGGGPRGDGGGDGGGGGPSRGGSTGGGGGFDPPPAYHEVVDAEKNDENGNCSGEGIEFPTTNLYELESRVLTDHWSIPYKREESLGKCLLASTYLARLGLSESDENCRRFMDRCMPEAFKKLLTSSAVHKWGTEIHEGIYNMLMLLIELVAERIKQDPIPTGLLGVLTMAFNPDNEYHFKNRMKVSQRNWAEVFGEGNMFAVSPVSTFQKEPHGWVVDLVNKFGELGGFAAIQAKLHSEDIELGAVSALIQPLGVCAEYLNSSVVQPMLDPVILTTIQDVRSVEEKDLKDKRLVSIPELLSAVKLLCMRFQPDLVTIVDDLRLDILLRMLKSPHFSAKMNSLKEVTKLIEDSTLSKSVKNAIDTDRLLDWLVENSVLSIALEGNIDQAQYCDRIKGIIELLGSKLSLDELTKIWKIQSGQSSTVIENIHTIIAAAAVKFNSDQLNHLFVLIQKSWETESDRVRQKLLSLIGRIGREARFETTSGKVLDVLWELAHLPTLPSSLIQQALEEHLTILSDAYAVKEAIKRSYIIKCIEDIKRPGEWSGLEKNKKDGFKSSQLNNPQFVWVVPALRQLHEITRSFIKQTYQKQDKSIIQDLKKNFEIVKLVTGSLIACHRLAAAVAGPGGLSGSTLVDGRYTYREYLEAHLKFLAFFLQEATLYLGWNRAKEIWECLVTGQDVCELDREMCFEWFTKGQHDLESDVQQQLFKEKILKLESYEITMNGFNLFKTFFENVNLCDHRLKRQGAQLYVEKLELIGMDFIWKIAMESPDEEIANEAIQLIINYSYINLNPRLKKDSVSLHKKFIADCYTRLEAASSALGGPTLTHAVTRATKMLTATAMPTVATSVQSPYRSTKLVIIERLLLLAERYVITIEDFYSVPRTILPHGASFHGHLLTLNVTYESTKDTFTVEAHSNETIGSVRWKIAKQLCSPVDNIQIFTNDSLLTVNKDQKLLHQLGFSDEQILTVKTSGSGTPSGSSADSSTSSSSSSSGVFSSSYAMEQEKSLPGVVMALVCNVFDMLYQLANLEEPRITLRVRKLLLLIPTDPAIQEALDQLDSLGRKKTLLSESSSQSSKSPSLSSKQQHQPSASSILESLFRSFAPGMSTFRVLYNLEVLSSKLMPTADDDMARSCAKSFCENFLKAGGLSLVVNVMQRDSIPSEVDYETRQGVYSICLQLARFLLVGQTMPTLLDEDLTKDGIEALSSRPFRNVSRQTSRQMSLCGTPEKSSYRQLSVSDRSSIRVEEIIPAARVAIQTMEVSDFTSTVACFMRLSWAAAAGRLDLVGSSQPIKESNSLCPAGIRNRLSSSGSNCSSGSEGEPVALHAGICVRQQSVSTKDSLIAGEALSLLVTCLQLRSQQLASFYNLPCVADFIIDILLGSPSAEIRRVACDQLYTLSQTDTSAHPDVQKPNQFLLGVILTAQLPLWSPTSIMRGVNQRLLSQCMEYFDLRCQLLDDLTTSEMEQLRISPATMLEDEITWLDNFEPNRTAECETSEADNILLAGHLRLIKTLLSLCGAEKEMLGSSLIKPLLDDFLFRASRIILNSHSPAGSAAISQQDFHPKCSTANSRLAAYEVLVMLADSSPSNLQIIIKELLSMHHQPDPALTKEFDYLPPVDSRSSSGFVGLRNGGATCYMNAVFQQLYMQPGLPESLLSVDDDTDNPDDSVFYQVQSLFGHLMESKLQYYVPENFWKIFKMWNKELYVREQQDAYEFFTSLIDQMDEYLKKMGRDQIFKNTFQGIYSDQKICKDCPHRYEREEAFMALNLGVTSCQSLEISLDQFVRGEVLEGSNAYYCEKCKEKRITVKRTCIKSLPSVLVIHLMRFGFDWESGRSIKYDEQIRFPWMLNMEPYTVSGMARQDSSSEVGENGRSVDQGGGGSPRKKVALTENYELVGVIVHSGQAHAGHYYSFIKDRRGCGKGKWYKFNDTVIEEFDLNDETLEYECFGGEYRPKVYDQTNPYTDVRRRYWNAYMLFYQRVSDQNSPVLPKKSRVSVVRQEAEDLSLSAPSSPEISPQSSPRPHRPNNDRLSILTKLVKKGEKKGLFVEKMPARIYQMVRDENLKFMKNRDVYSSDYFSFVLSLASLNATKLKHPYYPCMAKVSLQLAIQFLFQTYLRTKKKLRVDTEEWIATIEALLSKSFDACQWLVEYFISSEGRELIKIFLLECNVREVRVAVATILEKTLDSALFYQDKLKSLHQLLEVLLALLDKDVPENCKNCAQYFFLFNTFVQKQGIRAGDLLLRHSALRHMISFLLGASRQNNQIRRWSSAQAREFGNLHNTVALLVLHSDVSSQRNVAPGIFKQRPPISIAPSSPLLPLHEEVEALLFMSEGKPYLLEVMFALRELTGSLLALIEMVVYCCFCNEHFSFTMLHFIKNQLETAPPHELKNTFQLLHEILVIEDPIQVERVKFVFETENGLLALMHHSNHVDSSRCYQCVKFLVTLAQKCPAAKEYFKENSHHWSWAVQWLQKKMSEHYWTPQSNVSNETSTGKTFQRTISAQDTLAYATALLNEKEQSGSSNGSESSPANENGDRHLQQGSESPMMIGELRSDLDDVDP
smiles,measurement,setting,value
O=C(CCl)Nc1cc2c(cc1Cl)OCCCO2,log2 ratio of Biotin-Ahx-Ub-VS probe labelling,USP19,0.113
same,log2 ratio of Biotin-Ahx-Ub-VS probe labelling,USP24,0.00346
same,log2 ratio of Biotin-Ahx-Ub-VS probe labelling,USP25,-2.47 (active)
same,log2 ratio of Biotin-Ahx-Ub-VS probe labelling,USP28,-1.92 (active)
